Measured values as given in PubChem BioAssay (NCI).
About 83,000 compounds went through this panel and 20% of them were active in at least one assay; those are over-represented in the sample as a whole.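 Cell lines were cultured in 96-well plates, exposed to a single compound concentration, and assessed for percent growth 48 hours later.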 The source made the active and inactive calls. How the source made its calls: active means growth percent below 10; inactive means the rest.

Key:
Assay in all cases: NCI-60 one-dose screen, 48 h (100 = growth as untreated, 0 = no growth, -100 = all killed)
Conditions in all cases: 10 µM
DU-145 prostate = tested on: DU-145 prostate
K-562 leukemia = tested on: K-562 leukemia
MALME-3M melanoma = tested on: MALME-3M melanoma
MDA-MB-231 breast = tested on: MDA-MB-231 breast
RXF 393 renal = tested on: RXF 393 renal
SF-268 CNS = tested on: SF-268 CNS
SF-295 CNS = tested on: SF-295 CNS
SF-539 CNS = tested on: SF-539 CNS
UACC-257 melanoma = tested on: UACC-257 melanoma
M14 melanoma = tested on: M14 melanoma
HCT-15 colon = tested on: HCT-15 colon
HT29 colon = tested on: HT29 colon
SNB-75 CNS = tested on: SNB-75 CNS
SNB-19 CNS = tested on: SNB-19 CNS
PC-3 prostate = tested on: PC-3 prostate
SK-MEL-5 melanoma = tested on: SK-MEL-5 melanoma
UACC-62 melanoma = tested on: UACC-62 melanoma
LOX IMVI melanoma = tested on: LOX IMVI melanoma
SK-MEL-28 melanoma = tested on: SK-MEL-28 melanoma
U251 CNS = tested on: U251 CNS

Measured: growth

COc1ccc(C(=O)N2C=Cc3ccccc3C2C#N)cc1 (centres undefined)
inactive: DU-145 prostate 109% | K-562 leukemia 67.4% | MALME-3M melanoma 100% | MDA-MB-231 breast 86.9% | RXF 393 renal 90% | SF-268 CNS 99.9% | SF-295 CNS 99.2% | SF-539 CNS 96.8% | UACC-257 melanoma 93.7% | M14 melanoma 116% | HCT-15 colon 90.7% | HT29 colon 110% | SNB-75 CNS 94.1% | SNB-19 CNS 93.6% | PC-3 prostate 93.2% | SK-MEL-5 melanoma 101% | UACC-62 melanoma 92.5% | LOX IMVI melanoma 95.4% | SK-MEL-28 melanoma 95.3%

CCOC(=O)C1=CSC2=NC3=C(CCC/C3=C\c3cc(OC)c(OC)c(OC)c3)C(c3cc(OC)c(OC)c(OC)c3)N12 (centres undefined)
inactive: K-562 leukemia 38.7% | MALME-3M melanoma 74.6% | MDA-MB-231 breast 74.2% | RXF 393 renal 32.7% | SF-268 CNS 33.3% | SF-295 CNS 55.8% | SF-539 CNS 49.9% | UACC-257 melanoma 58.1% | M14 melanoma 16.9% | HCT-15 colon 57.7% | HT29 colon 12.9% | SNB-75 CNS 39.1% | SNB-19 CNS 85.1% | PC-3 prostate 77.1% | SK-MEL-5 melanoma 60.3% | UACC-62 melanoma 74.4% | LOX IMVI melanoma 23% | SK-MEL-28 melanoma 67.2%
active: DU-145 prostate 8.85%

CCOc1ccccc1/C=N\N=C\c1ccccc1O
inactive: DU-145 prostate 98.8% | K-562 leukemia 75.5% | MALME-3M melanoma 96.5% | MDA-MB-231 breast 78.7% | RXF 393 renal 121% | SF-268 CNS 94.7% | SF-295 CNS 105% | SF-539 CNS 107% | UACC-257 melanoma 107% | M14 melanoma 97.3% | HCT-15 colon 100% | HT29 colon 101% | SNB-75 CNS 97.6% | SNB-19 CNS 97.8% | U251 CNS 104% | SK-MEL-5 melanoma 95.5% | UACC-62 melanoma 93% | LOX IMVI melanoma 90.3%

O=C(O)COc1c(Cl)cc([N+](=O)[O-])cc1Cl
inactive: DU-145 prostate 111% | K-562 leukemia 92.2% | MALME-3M melanoma 97.1% | MDA-MB-231 breast 117% | RXF 393 renal 102% | SF-268 CNS 96.5% | SF-295 CNS 100% | SF-539 CNS 99.5% | UACC-257 melanoma 79.7% | M14 melanoma 88.7% | HCT-15 colon 103% | HT29 colon 86.2% | SNB-75 CNS 102% | SNB-19 CNS 112% | U251 CNS 97.5% | SK-MEL-5 melanoma 96.3% | LOX IMVI melanoma 100% | SK-MEL-28 melanoma 102%

CC1=CC2C(C(O)CC3(C)C2CC(C)C32OCOC23COCO3)C2(C)C/C(=C/O)C(=O)C=C12 (centres undefined)
active: K-562 leukemia 2.43% | HCT-15 colon -24.2% | HT29 colon 3.89% | LOX IMVI melanoma -60.9%
inactive: DU-145 prostate 44.1% | MALME-3M melanoma 15.5% | MDA-MB-231 breast 18% | RXF 393 renal 26.1% | SF-268 CNS 24.8% | SF-295 CNS 79.5% | SF-539 CNS 41.5% | UACC-257 melanoma 78.2% | M14 melanoma 18.7% | SNB-75 CNS 100% | SNB-19 CNS 56% | PC-3 prostate 31.7% | SK-MEL-5 melanoma 44.2% | UACC-62 melanoma 30.4% | SK-MEL-28 melanoma 66.3%

CC[C@@H](C(=O)[C@H](C)[C@H](O)[C@@H](C)[C@H]1O[C@H]([C@@H](CC)C(=O)O)CC[C@H]1C)C1O[C@]2(C=C[C@@H](O)[C@]3(CC[C@@](C)([C@H]4CC[C@](O)(CC)[C@H](C)O4)O3)O2)[C@H](C)C[C@@H]1C (some centres undefined)
inactive: DU-145 prostate 51.3% | MDA-MB-231 breast 17.3% | SF-268 CNS 38% | UACC-257 melanoma 35.3% | HCT-15 colon 25.7% | HT29 colon 26.1% | U251 CNS 14.2% | LOX IMVI melanoma 29.3%
active: K-562 leukemia 6.72% | MALME-3M melanoma -83.6% | RXF 393 renal -8.61% | SF-295 CNS -12.6% | SF-539 CNS 2.48% | M14 melanoma -38.8% | SNB-75 CNS -12.7% | SNB-19 CNS -13.3% | SK-MEL-5 melanoma -99.2% | UACC-62 melanoma -92.2% | SK-MEL-28 melanoma -93%

O=C1/C=C/[C@@H](O)[C@@H]2C[C@@H](O)C[C@H]2/C=C/CCC[C@H](C(F)(F)F)O1
active: MALME-3M melanoma -10.9% | MDA-MB-231 breast -31.8% | RXF 393 renal -28.8% | UACC-257 melanoma 6% | HCT-15 colon 6.45% | HT29 colon -28.3% | SK-MEL-5 melanoma -98.3% | UACC-62 melanoma -3.9% | LOX IMVI melanoma -90.6% | SK-MEL-28 melanoma -8.65%
inactive: DU-145 prostate 28.2% | K-562 leukemia 20.7% | SF-268 CNS 17.9% | SF-295 CNS 78% | SF-539 CNS 21.4% | M14 melanoma 13.4% | SNB-75 CNS 39.1% | SNB-19 CNS 65.6% | PC-3 prostate 25.1%

COc1ccc(-c2nn(-c3cccc(Cl)c3)cc2-c2cc(-c3cccs3)[nH]c(=S)n2)cc1
inactive: DU-145 prostate 74.6% | K-562 leukemia 28.3% | MALME-3M melanoma 31.1% | MDA-MB-231 breast 83.3% | RXF 393 renal 56.7% | SF-268 CNS 61.6% | SF-539 CNS 69.3% | UACC-257 melanoma 88.6% | M14 melanoma 33.6% | HCT-15 colon 45.7% | HT29 colon 62.2% | SNB-75 CNS 67.4% | SNB-19 CNS 44.7% | PC-3 prostate 48.5% | SK-MEL-5 melanoma 52.2% | UACC-62 melanoma 44.9% | LOX IMVI melanoma 43.4% | SK-MEL-28 melanoma 57.3%
active: SF-295 CNS 8.31%

Cc1ccc(S(=O)(=O)N(C)CCCCCC(=O)O)cc1
inactive: DU-145 prostate 102% | K-562 leukemia 104% | MALME-3M melanoma 98.5% | MDA-MB-231 breast 110% | RXF 393 renal 103% | SF-268 CNS 99% | SF-295 CNS 92.7% | SF-539 CNS 97.9% | UACC-257 melanoma 98.2% | M14 melanoma 95.1% | HCT-15 colon 97.8% | HT29 colon 92.5% | SNB-75 CNS 94% | SNB-19 CNS 108% | U251 CNS 104% | SK-MEL-5 melanoma 105% | UACC-62 melanoma 106% | LOX IMVI melanoma 95.4% | SK-MEL-28 melanoma 105%

CCOC(=O)c1cc(C(=O)c2ccc(OC)c(OC)c2)n2c1ccc1ccc3cccnc3c12
inactive: DU-145 prostate 21.7% | K-562 leukemia 14.7% | MALME-3M melanoma 40.1% | MDA-MB-231 breast 45.2% | RXF 393 renal 24.8% | SF-268 CNS 51.8% | SF-295 CNS 12% | UACC-257 melanoma 51% | HCT-15 colon 31.1% | SNB-75 CNS 18% | SNB-19 CNS 45.8% | U251 CNS 24.8% | SK-MEL-5 melanoma 17.4% | UACC-62 melanoma 47.4% | LOX IMVI melanoma 31.6% | SK-MEL-28 melanoma 60.2%
active: SF-539 CNS 9.16% | M14 melanoma 7.8% | HT29 colon 6.74%

C=CCN(CC=C)C(=O)[C@H](CC)[C@@H]1CC[C@@H](C)[C@@H]([C@H](C)[C@@H](O)[C@@H](C)C(=O)[C@H](CC)C2O[C@]3(C=C[C@@H](O)[C@]4(CC[C@@](C)([C@H]5CC[C@](O)(CC)[C@H](C)O5)O4)O3)[C@H](C)C[C@@H]2C)O1 (some centres undefined)
inactive: DU-145 prostate 53.7% | K-562 leukemia 14.3% | SF-268 CNS 41.7% | SF-539 CNS 29.1% | M14 melanoma 17.9% | SNB-19 CNS 14.2% | U251 CNS 18.9% | UACC-62 melanoma 14.3% | LOX IMVI melanoma 17% | SK-MEL-28 melanoma 33.9%
active: MALME-3M melanoma -22.4% | MDA-MB-231 breast -36.3% | RXF 393 renal -1.56% | SF-295 CNS -16% | UACC-257 melanoma 7.88% | HCT-15 colon 4.64% | HT29 colon 9.13% | SNB-75 CNS -7.45% | SK-MEL-5 melanoma -85.2%

O=C(Nc1cc([N+](=O)[O-])c2[nH]c(=O)c3ccccc3c2c1)C(F)(F)F
inactive: DU-145 prostate 97.1% | K-562 leukemia 84.6% | MALME-3M melanoma 83.7% | MDA-MB-231 breast 88.6% | RXF 393 renal 76.7% | SF-268 CNS 86.7% | SF-295 CNS 80.8% | SF-539 CNS 93.6% | UACC-257 melanoma 93.4% | M14 melanoma 107% | HCT-15 colon 81% | HT29 colon 90.4% | SNB-75 CNS 89.3% | SNB-19 CNS 87.1% | PC-3 prostate 94.4% | SK-MEL-5 melanoma 91% | UACC-62 melanoma 81.7% | LOX IMVI melanoma 68% | SK-MEL-28 melanoma 114%

COc1ccc(C(=O)c2ccccc2CN2C(=O)c3ccccc3C2=O)cc1
inactive: DU-145 prostate 110% | K-562 leukemia 96.5% | MALME-3M melanoma 98.6% | MDA-MB-231 breast 109% | RXF 393 renal 107% | SF-268 CNS 102% | SF-295 CNS 100% | SF-539 CNS 108% | UACC-257 melanoma 104% | M14 melanoma 104% | HCT-15 colon 112% | HT29 colon 99.7% | SNB-75 CNS 92% | SNB-19 CNS 99.6% | PC-3 prostate 89.6% | SK-MEL-5 melanoma 100% | UACC-62 melanoma 97.2% | LOX IMVI melanoma 94.3% | SK-MEL-28 melanoma 114%

Cc1c2cnccc2c(C)c2c1oc1ccccc12
inactive: DU-145 prostate 54.1% | K-562 leukemia 77.2% | MALME-3M melanoma 62.7% | MDA-MB-231 breast 111% | RXF 393 renal 71.5% | SF-268 CNS 73.8% | SF-295 CNS 74.9% | SF-539 CNS 96.6% | UACC-257 melanoma 86.8% | M14 melanoma 81.6% | HCT-15 colon 72.3% | HT29 colon 72.8% | SNB-75 CNS 106% | SNB-19 CNS 73.1% | PC-3 prostate 99.8% | SK-MEL-5 melanoma 60.1% | UACC-62 melanoma 53.9% | LOX IMVI melanoma 42.1% | SK-MEL-28 melanoma 110%
